Results published in PubChem BioAssay (NCI).
About 83,000 compounds went through this panel and 20% of them were active in at least one assay; those are over-represented in the sample as a whole.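 Activity criterion: percent growth below 10, measured after cells in 96-well plates were exposed to a single compound concentration for 48 hours.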 Values without a mark were called inactive. Active and inactive are the calls of the source.

Columns and labels:
Test in all cases: NCI-60 one-dose screen, 48 h (100 = growth as untreated, 0 = no growth, -100 = all killed)
Settings in all cases: 10 µM
[1] = tested on: HT29 colon
[2] = tested on: SNB-75 CNS
[3] = tested on: SNB-19 CNS
[4] = tested on: U251 CNS
[5] = tested on: PC-3 prostate
[6] = tested on: SK-MEL-5 melanoma
[7] = tested on: UACC-62 melanoma
[8] = tested on: LOX IMVI melanoma
[9] = tested on: SK-MEL-28 melanoma
[10] = tested on: SK-MEL-2 melanoma

SMILES | growth [1] | growth [2] | growth [3] | growth [4] | growth [5] | growth [6] | growth [7] | growth [8] | growth [9] | growth [10]
COC(=O)c1c(-c2ccccc2)csc1NC(=O)c1c(-c2ccccc2)noc1C | 7.12% (active) | 48.1% | 43.9% | 13.3% | 32.5% | 32% | 48.3% | -50% (active) | 47.9% | 61.2%
N#CCCN1C/C(=C/c2ccc(Cl)cc2)C(=O)/C(=C/c2ccc(Cl)cc2)C1 | -36.1% (active) | 11.6% | -28% (active) | -95.3% (active) | -39.6% (active) | -60.6% (active) | -66.1% (active) | -80.4% (active) | -61.4% (active) | 19%
Cc1nc2c(c(=O)[nH]1)OCN(Cc1ccccc1)C2 | 105% | 89.6% | 97.2% | 108% | 89.1% | 102% | 105% | 101% | 105% | 130%
COc1ccc2nc3ccccc3c(NCCNCC(C)O)c2c1 (stereo not given) | 1.38% (active) | 28.1% | 0.0735% (active) | 1.29% (active) | 4.7% (active) | 10.3% | -59.9% (active) | -47.1% (active) | 8.18% (active) | -21.8% (active)
O=C1ON=[N+](c2ccc(Cc3ccc([N+]4=NOC(=O)C4CN4CCOCC4)cc3)cc2)C1CN1CCOCC1 (stereo not given) | 89.7% | 72.6% | 86.5% | 62.8% | 56.5% | 53.2% | 53.4% | 65% | 74.9% | 78.6%
N#CCCN1C/C(=C/c2ccc(Br)cc2)C(=O)/C(=C/c2ccc(Br)cc2)C1 | -33.8% (active) | 33.3% | -46.6% (active) | -80.8% (active) | -34% (active) | 1.94% (active) | -75% (active) | -71.3% (active) | -36.8% (active) | 5.41% (active)
CCOC(=O)N1C=CC2C=CC1C1C=CC=CC2N1C(=O)OCC (stereo not given) | 94.8% | 80.4% | 94.1% | 93.5% | 90.1% | 84.1% | 91.6% | 102% | 87.8% | 90.9%
c1ccc(CNc2ncnc3scc(-c4cccs4)c23)nc1 | 91.2% | 64.6% | 67.2% | 75.7% | 58.6% | 14.8% | 56% | 74.2% | 96.7% | 72.2%
O=C(c1cccs1)c1ccccc1Cc1ccccc1 | 96.6% | 94.4% | 90.4% | 92.5% | 87.7% | 97.9% | 90.1% | 103% | 101% | 96.1%
Cc1ccc(Nc2cc(C)nc(NCCCNc3ccnc4cc(Cl)ccc34)n2)cc1 | -87.2% (active) | -98.5% (active) | -24.9% (active) | -99.2% (active) | -38.4% (active) | -100% (active) | -92.9% (active) | -82.7% (active) | -100% (active) | -97% (active)
Cc1cc(Cl)nc(N(CCCNc2ccnc3cc(Cl)ccc23)Cc2cccs2)n1 | 1.59% (active) | 55.6% | 42.9% | 8.68% (active) | 10.1% | -74.3% (active) | 10% | -1.18% (active) | 16.1% | 16.9%
O=C(c1ccc(Cl)cc1Cl)N1CCOCC1 | 105% | 81.8% | 103% | 105% | 96.4% | 96.3% | 101% | 96.8% | 110% | 96.5%
CSc1cc(SC)ncn1 | 97.3% | 94.2% | 91% | 108% | 91% | 104% | 93.7% | 105% | 102% | 100%
CC(=O)N(C)c1ccc(Nc2ccc(Nc3ccc(N(C)C(C)=O)cc3)c3c2C(=O)c2ccccc2C3=O)cc1 | 68.6% | 73.9% | 88.4% | 77.3% | 38.3% | 79% | 88.8% | 55% | 106% | 82.8%
Cn1c(N)c(N=Nc2ccc(S(=O)(=O)Nc3nccs3)cc2)c(=O)n(C)c1=O | 107% | 94.1% | 104% | 99.2% | 90.5% | 104% | 106% | 89.4% | 112% | 92.4%
O=C(Nc1ccc(CO)cc1)c1ccccc1Nc1ccnc(C(F)(F)F)c1 | 109% | 87.8% | 106% | 95.4% | 99.5% | 107% | 95.4% | 92.2% | 101% | 123%
c1ccc(CSc2nnc3c4c5c(sc4nc(-c4cccnc4)n23)CCCCCC5)cc1 | 22.4% | 74.1% | 46.5% | 16.8% | 9.01% (active) | -46% (active) | 34.9% | 60.1% | 49.2% | 16.5%
COc1ccc2c(c1)C(=O)c1c-2c(=O)n(CCCN(C)C)c2cc(OC)c(OC)cc12 | 60.6% | 48.9% | 59.2% | 43.8% | 72.2% | 86.8% | 77% | 17.3% | 111% | 69%
CN1CCC2(CC1)NC(=O)c1c(c3ccc(Cl)c(Cl)c3n1C)C2C#N (stereo not given) | 44.8% | 34.3% | 77.8% | 90.6% | 67.1% | 37.8% | -69.4% (active) | 76.6% | 70.4% | 99.6%
CC(C)=CCc1cc(O)cc2c1OC(C=C(C)C)C1=C2C(=O)C2=C(C1=O)S(=O)(=O)CCN2 (stereo not given) | 64.8% | 72.2% | 46.2% | -14.3% (active) | 6.32% (active) | 16.2% | 9.11% (active) | 4.91% (active) | 36.8% | 28.8%
N=C(N)c1ccc(-c2ccc(-c3cccs3)s2)cc1 | -53.8% (active) | 70.9% | 109% | -48.5% (active) | 78% | 31.4% | 40.4% | -81.7% (active) | 37.7% | 99%
O=C1/C(=C\c2ccc(F)cc2)CN(C(=O)c2ccccc2)C/C1=C\c1ccc(F)cc1 | -50.9% (active) | 48.1% | 61.3% | -25% (active) | 22.1% | 34.3% | 4.27% (active) | -55.9% (active) | 34.8% | 54.8%
COc1ccc(/C=C2/CN(CCC#N)C/C(=C\c3ccc(OC)cc3)C2=O)cc1 | -37.6% (active) | 51.4% | 59.6% | -28.3% (active) | -11.7% (active) | -0.858% (active) | -27.5% (active) | -53.7% (active) | 6.16% (active) | 57.3%
Cc1c(Cl)cccc1NC(=O)c1sc2nc3c(cc2c1N)C(=O)CCC3 | 3.09% (active) | 27% | 45.4% | 7.51% (active) | 21.4% | 9.76% (active) | 34.5% | 33.3% | 43.7% | 18%
COc1ccc(/C=C/C(=O)Nc2ccc(-c3nc4ccc(F)cc4s3)cc2)cc1 | 101% | 102% | 99% | 95.4% | 94.6% | 86.8% | 99.8% | 94.7% | 109% | 117%
O=C(Nc1ccc(Cl)cc1)N1NC(c2ccc(Cl)cc2)C=C1c1ccccc1 (stereo not given) | 103% | 72.1% | 109% | 97.1% | 107% | 94.6% | 105% | 104% | 109% | 107%
Cc1cc2ccccc2nc1-c1ccccc1F | 119% | 112% | 110% | 91.1% | 94.3% | 102% | 105% | 97.8% | 116% | 111%
CCCCCCc1cc(N=Nc2ccc(S(=O)(=O)Nc3cc(C)nc(C)n3)cc2)c(O)cc1O | 95.6% | 91.8% | 103% | 100% | 96.2% | 98.9% | 105% | 96.2% | 115% | 90.5%
